Reference: PubChem BioAssay (NCATS)
Where “and” joins values, the source holds several entries; their conditions need not be identical. Equal values may be shown once. Results filed as inconclusive are left out. A call without a number means that no potency is given here. Calls of active or inactive are those of the source. Unless noted, calls follow the shape of the dose curve; as a rule, active = well fitted curve in the direction sought with a large enough effect; inconclusive = small, poorly fitted or top-dose-only effect, or another doubt; inactive = no such curve, though single readings can be large; an effect the other way counts as inactive or inconclusive.

What was measured:
[1] = Cell Viability - H-4-II-E (AID 543);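 also: cells exposed to compound for 40 hours; nearly all actives have a fitted effect of over 35% in size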; also: potency is read from the fitted curve at half-maximal effect
In short: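 Cells seeded at 1500 per well and rested 5 hr; compounds added; 40 hr incubation at 37 °C; CellTiter-Glo added, 20 min at room temperature; luminescence read. Hill-equation fits gave AC50.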

[2] = Cell Viability - SH-SY5Y (AID 544); conditions: SH-SY5Y neuroblastoma cell viability; viability change, negative = cytotoxic: at 92.2 µM (top of the series);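 also: cells exposed to compound for 40 hours; nearly all actives have a fitted effect of over 55% in size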; also: potency is read from the fitted curve at half-maximal effect
In short: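 Cells were plated at 1500 per well and allowed 5 hr at 37 °C. Compounds were added across a concentration range and incubated 40 hr at 37 °C. CellTiter-Glo was added for 20 min at room temperature before luminescence reading.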

[3] = Cell Viability - Renal Proximal Tubule (AID 545);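 also: cells exposed to compound for 40 hours; nearly all actives have a fitted effect of over 40% in size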
In short: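 Rat kidney proximal tubule cells, freshly isolated; 1000 cells/well, 5 hr settle, compound 40 hr 37 °C. CellTiter-Glo 20 min RT, luminescence read. AC50 by standard Hill fit.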

[4] = Cellular Toxicity (caspase-3) Hek293 (AID 664); conditions: HEK293 caspase-3 activation, DMSO = 0%, 100 µM tamoxifen = 100%; at 92.2 µM (top of the series);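 also: cells exposed to compound for 16 h at 37 °C before readout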
In short: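 qHTS, HEK293 (human embryonic kidney), 16 h cpd exposure in complete medium. Caspase-3/7 activation = luminescence increase; normalized to DMSO/100 uM tamoxifen; Hill-fit AC50.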

[5] = Cell Viability - LYMP2-003 (AID 965);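 also: cells exposed to compounds for 24 h before reading; nearly all actives have a fitted effect of over 50% in size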
In short: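 CellTiter-Glo luminescence (cellular ATP) after 24 h compound exposure at 37 C in complete medium; 2500 cells/well, 5 h settling beforehand. Concentration-response fitted to standard Hill equation for AC50. Tetraoctylammonium bromide served as positive control.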

[6] = Cell Viability - LYMP2-009 (AID 968); also: nearly all actives have a fitted effect of over 55% in size
[7] = Cell Viability - LYMP2-013 (AID 970); also: nearly all actives have a fitted effect of over 55% in size
In short: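 Cytotoxicity is scored as a concentration-dependent drop in intracellular ATP in human lymphoblastoid cells after 24 hr compound exposure at 37 C. ATP is quantified by luciferase luminescence, and AC50 values come from Hill-equation modeling.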

[8] = Cell Viability - LYMP2-019 (AID 973); also: nearly all actives have a fitted effect of over 55% in size
In short: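 Cytotoxicity is scored as a concentration-dependent drop in cellular ATP after cells (2500/well) receive compound for 24 hr at 37 C. Tetraoctylammonium bromide serves as positive control.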

[9] = Cell Viability - LYMP2-025 (AID 976)
In short: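 Acute cytotoxicity is scored as a concentration-dependent fall in intracellular ATP, measured by luciferase luminescence, in human lymphoblastoid LYMP2-025 cells exposed to compound for 24 hours at 37 C. AC50 values come from standard Hill fits.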

[10] = Cell Viability - LYMP2-002 (AID 977)
In short: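 Human lymphoblastoid cells (2500/well) in complete medium were preincubated 5 hr at 37 C, then exposed to compounds for 24 hr at 37 C. Intracellular ATP was read by CellTiter-Glo luminescence; AC50 came from Hill-equation concentration-response fits.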

[11] = Cell Viability - LYMP2-006 (AID 978); also: nearly all actives have a fitted effect of over 60% in size
In short: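 qHTS, 1536-well; 2500 cells/well, 5 hr 37 C; cpd 24 hr 37 C; CellTiter-Glo 30 min RT; luminescence. Tetraoctylammonium bromide pos. ctrl. AC50 via Hill eqn.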

[12] = Cell Viability - LYMP2-008 (AID 980); also: nearly all actives have a fitted effect of over 60% in size
In short: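 Cells seeded at 2500/well and rested 5 hr at 37 C; compounds added over a concentration range and incubated 24 hr at 37 C; CellTiter-Glo added, 30 min at room temperature; luminescence read and AC50 fitted with Hill model.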

[13] = Cell Viability - LYMP2-012 (AID 982)
[14] = Cell Viability - LYMP2-020 (AID 986); also: nearly all actives have a fitted effect of over 55% in size
In short: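 Seed 2500 cells per well and incubate 5 hr at 37 C. Add compounds at a concentration series and incubate 24 hr at 37 C. Add CellTiter-Glo, wait 30 min at RT, read luminescence, and fit a Hill curve for AC50.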

[15] = Cell Viability - LYMP2-022 (AID 987); also: nearly all actives have a fitted effect of over 55% in size
In short: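 Cells were seeded at 2500 per well, rested 5 hr at 37 C, and treated with titrated compounds for 24 hr at 37 C. Cellular ATP was then quantified by luciferase luminescence, and AC50 values were derived from Hill-modelled concentration-response curves.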

[16] = Cell Viability - LYMP2-026 (AID 989); also: nearly all actives have a fitted effect of over 50% in size
In short: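 Cells are seeded at 2500 per well and held 5 hr at 37 C. Compounds are added in concentration series for 24 hr, then CellTiter-Glo reagent is applied and luminescence read.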

[17] = Cell Viability - LYMP1-002 - Assay at 40 hr (AID 994); also: nearly all actives have a fitted effect of over 60% in size
In short: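 Cells are plated at 2500 per well and rested 5 hr at 37 C. Compounds are added and incubated 40 hr at 37 C. CellTiter-Glo reagent is added for 30 min at room temperature before luminescence is read.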

[18] = qHTS assay for small molecule agonists of retinoid X receptor alpha signaling (AID 588544; calls by dose curve); conditions: HEK293T RXRa-UAS-bla, beta-lactamase reporter, 18 h; 530 nm emission
[19] = molecular target: Retinoic acid receptor RXR-alpha (Homo sapiens) (UniProt P19793); experiment: as above
Sequence of Retinoic acid receptor RXR-alpha (Homo sapiens) (P19793 whole entry, looked up): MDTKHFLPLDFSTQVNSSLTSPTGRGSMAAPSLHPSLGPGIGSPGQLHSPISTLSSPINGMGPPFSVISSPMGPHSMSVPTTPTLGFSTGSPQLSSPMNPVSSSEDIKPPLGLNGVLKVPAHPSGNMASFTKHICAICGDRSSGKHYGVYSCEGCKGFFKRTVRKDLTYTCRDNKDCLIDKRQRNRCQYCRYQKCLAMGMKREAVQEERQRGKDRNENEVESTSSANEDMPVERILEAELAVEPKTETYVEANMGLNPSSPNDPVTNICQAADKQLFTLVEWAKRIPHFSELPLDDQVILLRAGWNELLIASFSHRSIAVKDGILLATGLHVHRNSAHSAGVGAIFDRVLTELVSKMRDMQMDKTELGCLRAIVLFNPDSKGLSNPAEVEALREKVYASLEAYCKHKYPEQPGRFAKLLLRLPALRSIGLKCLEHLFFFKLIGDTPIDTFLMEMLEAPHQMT

[20] = molecular target: Tumor necrosis factor (Homo sapiens) (UniProt P01375); experiment: qHTS assay to identify small molecules that stimulate Tumor Necrosis Factor-alpha (TNF-alpha) secretion (AID 651757; active = well fitted curve in the direction sought with a large enough effect in the signal ratio; the % refers to the signal ratio)
Sequence of Tumor necrosis factor (Homo sapiens) (P01375 whole entry, looked up): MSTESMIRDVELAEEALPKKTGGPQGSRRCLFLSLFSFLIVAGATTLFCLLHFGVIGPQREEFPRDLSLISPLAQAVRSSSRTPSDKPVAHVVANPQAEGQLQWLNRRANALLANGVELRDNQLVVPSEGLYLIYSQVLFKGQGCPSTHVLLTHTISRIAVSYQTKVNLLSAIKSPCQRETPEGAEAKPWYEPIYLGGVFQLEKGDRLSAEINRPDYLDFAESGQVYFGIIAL
In short: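 Human monocytic THP-1 cells are plated, treated with compound and held at 37 C for 17 hrs. Labeled anti-TNF-alpha antibody mixture is then added; after 3 hr at room temperature, TR-FRET signal reports secreted TNF-alpha.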

Compound | Potency [1] | Potency [2] | outcome [3] | caspase-3 activation [4] | Potency [5] | Potency [6] | Potency [7] | Potency [8] | Potency [9] | Potency [10] | Potency [11] | Potency [12] | Potency [13] | Potency [14] | Potency [15] | Potency [16] | Potency [17] | max response [18] | outcome [19] | outcome [20]
CC(Cl)(Cl)Cl | inactive | inactive | inactive | -1.64% (inactive) | inactive | inactive | inactive | inactive | inactive | inactive | inactive | inactive | inactive | inactive | inactive | inactive | inactive | -3.95% and -14.6% | inactive | inactive
CC(C)(Cl)Cl | inactive | inactive | inactive | 0.825% (inactive) | inactive | inactive | inactive | inactive | inactive | inactive | inactive | inactive | inactive | inactive | inactive | inactive | inactive | -10.7% | inactive | inactive
Cc1ccc(N=C=O)cc1N=C=O | inactive | inactive | inactive | 2% (inactive) | inactive | inactive | inactive | inactive | inactive | inactive | inactive | inactive | inactive | inactive | inactive | inactive | inactive | -4.25% and -19.3% | inactive | –
Nc1ccc(Cl)c(Cl)c1 | inactive | inactive | inactive | 0.307% (inactive) | inactive | inactive | inactive | inactive | inactive | inactive | inactive | inactive | inactive | inactive | inactive | inactive | inactive | 3.91% | inactive | inactive
C=C(Cl)CSC(=S)N(CC)CC | inactive | inactive | inactive | 0.963% (inactive) | – | – | inactive | – | inactive | inactive | inactive | – | inactive | – | – | inactive | inactive | -16.2% | inactive | inactive
Cc1ccc(N)cc1C | inactive | inactive | inactive | 0.308% (inactive) | inactive | inactive | inactive | inactive | inactive | inactive | inactive | inactive | inactive | inactive | inactive | inactive | inactive | -0.563% | inactive | inactive
CCCCNC(=O)n1c(NC(=O)OC)nc2ccccc21 | 5.01 µM (active) | 6.31 µM (active) | – | -2.55% (inactive) | inactive | inactive | inactive | inactive | inactive | inactive | inactive | inactive | inactive | inactive | – | inactive | – | 14.8% | inactive | inactive
C=CCO | inactive | inactive | inactive | 0.437% (inactive) | inactive | inactive | inactive | inactive | inactive | inactive | inactive | inactive | inactive | inactive | inactive | inactive | inactive | -10.3% | inactive | inactive
